Results on 110 molecules are retold here after PubChem BioAssay AID504861 (Broad Institute, 2011).

Among all 1,200 compounds or so, about 290 (24%) were called active. Inconclusive results (about 3%) are left out. Not all results are given here. Results with a measured potency or affinity are listed apart. Values without a mark were called inactive.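 How the source made its calls: active means compounds lowering cell viability signal with fitted half-maximal concentration at most ten times their highest tested concentration; inconclusive means flat fit with 30 to 70% signal loss, or poor fit; inactive means the rest.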

The nature of the assay: cytotoxicity in HEK293T cells – cell-based, CellTiter-Glo luminescence, cherry-picks, cytotoxicity control for LMP1 NF-kB inhibitor project, dose response (AID 504861). Particulars: HEK293T viability, CellTiter-Glo ATP luminescence, 48 h; series mostly up to 26 µM; activity change, negative = cytotoxicity: at the top concentration.
For `CCOC(=O)Nc1ccc2c(c1)N(C(=O)CN(C)C)c1ccccc1CC2`, the “activity change, negative = cytotoxicity” value was 8.4%.
With `CCOCCCNC(=O)CN1C(=O)/C(=C\c2ccc(C)cc2)Sc2ccccc21` the figure was 1.27%; with `CCN(c1ccccc1)S(=O)(=O)c1ccc(Cl)c(NC(=O)Nc2ccc(Cl)cc2C#N)c1`, 0.681%.
For `COc1ccc(-c2csc3ncnc(NCCO)c23)cc1`, the “activity change, negative = cytotoxicity” value is -5.42%.
The same measure for `COC(=O)c1cc2n(n1)CCN(Cc1ccccc1Cl)C2=O`: 20.5%; for `CC1CN(c2cc(=O)n(-c3ccccc3)c(=O)[nH]2)CC(C)O1` (stereo not given): 5.49%; for `CCc1cc2c(Sc3nc4ccccc4s3)ncnc2s1`: 3.61%.
Take `Cc1nn(-c2ccccc2)c(Cl)c1C(=O)N1CCN(c2ncnc3c2cnn3-c2ccccc2)CC1`: the “activity change, negative = cytotoxicity” value was -6.98%.
With `CC1(C)Cc2c(ccc3ccccc23)/C(=C/C(=O)N2CCCCC2)N1` the figure was -4.53%; with `COc1ccc(NC(=O)NCCN2CCc3ccccc3C2)cc1`, 12.1%; with `COc1ccc2cc(-c3cc(C(=O)O)c4ccccc4n3)ccc2c1`, -2.9%.
Consider `Cc1cc2cc(CN(Cc3ccco3)S(=O)(=O)c3c(C)ccc4nsnc34)c(=O)[nH]c2cc1C`, for which the “activity change, negative = cytotoxicity” value was 5.72%.
The same measure for `CCCN(CC)c1ncnc2[nH]ncc12`: 6.36%; for `COc1ccc(/C=N/Nc2cc(OC)ncn2)cc1`: -6.09%.
With `CN(C)c1ccc(C=Cc2ccnc3c(O)cccc23)cc1`, the “activity change, negative = cytotoxicity” value was 7.55%.
With `COc1ccc(CC(C)NCC(O)c2ccc(O)c(NC=O)c2)cc1` (stereo not given) the figure was 9.09%; with `COc1ccc(-n2c(SCC(=O)Nc3ccc4c(c3)OCO4)nc3c(c2=O)SCC3)cc1`, 14.8%; with `CCOCCCn1cnc2c3cc(F)ccc3n(C)c2c1=O`, 4.26%.
As for `CC(C)(C)n1nc(-c2ccc(Cl)cc2)c2c(N)ncnc21`, the “activity change, negative = cytotoxicity” value was 5.92%.
The same measure for `CCc1ccc(/C=C2\SC(=S)N(CCCC(=O)NC3=NCCS3)C2=O)cc1`: 4.7%; for `CCOc1cc(/C=C2/C(=N)N3N=C(CC)SC3=NC2=O)ccc1OC(=O)c1ccco1`: 1.86%; for `COc1ccc(-c2cc(C(=O)N3CCCC3)no2)cc1`: -9.67%.
With `O=Cc1ccc(-c2cccs2)s1` the figure was 2.5%; with `COC(=O)c1ccc(CSc2nc3c(c(=O)n2-c2ccc(C)cc2)SCC3)o1`, 0.495%.
`Cc1ccc(-n2cc(C(=O)c3ccccc3O)cn2)cc1`: the “activity change, negative = cytotoxicity” value was 1.39%.
The same measure for `COc1ccc(C(=O)N=c2nc3ccccn3s2)cc1`: 0.856%; for `CC(=O)c1cc(C(=O)Nc2ccc(C(=O)O)cc2)oc1C`: 6.62%; for `COc1ccc(NC(=O)/C(C#N)=C/c2cc(C)n(-c3ccc(N4CCOCC4)c([N+](=O)[O-])c3)c2C)cc1`: 12.6%.
With `CCOC(=O)c1c(CSc2nc(C)cc(C)c2C#N)n(C)c2cc(Br)c(OC(C)=O)cc12` the figure was 7.63%.
With `Cc1nc(SCC(=O)c2cccc([N+](=O)[O-])c2)n[nH]1` the figure was 6.82%; with `CCOc1ccc(Nc2ncnc3ccc([N+](=O)[O-])cc23)cc1`, 0.16%.
In the case of `CC(NC(=O)CNC(=O)OCc1ccccc1)C(=O)N1CC(O)CC1C(=O)OCc1ccccc1` (stereo not given), the “activity change, negative = cytotoxicity” value was 3.26%.
For `CC(C)(C)OC(=O)N1Cc2ccccc2C[C@H]1C(=O)NCC(=O)Nc1ccc2c(c1)OCCO2`, the “activity change, negative = cytotoxicity” value was 1.18%.
With `COc1ccc(-n2cnc3c(cnn3CCC#N)c2=N)cc1` the figure was 1.49%; with `Cc1ccn2c(c1)nc(=S)n2C(=O)c1ccccc1`, 4.84%; with `COc1ccc(NC(=O)c2cc3c(CO)cnc(C)c3oc2=Nc2cccc(F)c2)c(OC)c1`, 5.36%.
`N#Cc1c(Nc2ccccc2)sc(C(=O)c2ccc(F)cc2)c1N`: the “activity change, negative = cytotoxicity” value is -4.44%.
With `C=CCn1c(SCc2csc(C)n2)nc2sc3c(c2c1=O)CCCC3` the figure was 0.035%; with `CCn1c2ccccc2c2cc(/C=N/n3cn[nH]c3=S)ccc21`, -7.9%.
Turning to `O=C1CC(c2cccs2)Cc2nc(NC(=O)C3CC3)ncc21` (stereo not given), the “activity change, negative = cytotoxicity” value was 5.6%.
The same measure for `CC(=O)O[C@]1(C(C)=O)CC[C@H]2[C@@H]3C=C(C)C4=CC(=O)CC[C@@H]4[C@H]3CC[C@@]21C`: 3.47%; for `Cc1ccc(-c2cc(C(=O)N/N=C/C=C/c3ccco3)c3ccccc3n2)cc1C`: 6.86%; for `Cc1ccc(C(=O)NCC(=O)N(C)Cc2cccc(F)c2)s1`: 9.7%.
The same measure for `Cn1cccc1/C=N/n1c(-c2ccc(Cl)cc2Cl)n[nH]c1=S`: 20.7%; for `CCn1nnc2cc(C(=O)NCCc3ccccc3F)ccc21`: 4.03%.
With `O=C(Nc1cccc(C(=O)O)c1)Nc1ccccc1Cl` the figure was -4.79%.
As to `O=C(NCCc1cn2ccccc2n1)C1CCCCC1`, the “activity change, negative = cytotoxicity” value was 2.71%.
With `Cc1ccc(C)c(Cn2c(O)c(N=NC(=S)Nc3ccccc3F)c3ccccc32)c1` the figure was 4.62%; with `N#CC1=C(N)C(C#N)(C#N)C(c2cccnc2)C2CC(c3ccccc3)CC=C12` (stereo not given), -9.23%; with `Cc1nc(C)n(C(C)CNC(=O)c2ccco2)n1` (stereo not given), 20.6%.
The same measure for `O=C(O)c1ccccc1Nc1cccc(OCc2ccc3ccccc3n2)c1`: 2.93%.
The same measure for `CCCC(=O)NCCCc1nc2ccccc2n1C`: 4.83%; for `O=C(O)c1cc(=O)c2c(OCC(O)COc3cccc4oc(C(=O)O)cc(=O)c34)cccc2o1`: 2.34%.
As to `COc1ccc(-n2c(C)c([N+](=O)[O-])c3ccc(O)c(CN(C)C)c32)cc1`, the “activity change, negative = cytotoxicity” value is -4.24%.
`COc1ccc(Cl)cc1NC(=O)CN(C)S(=O)(=O)c1cccs1`: the “activity change, negative = cytotoxicity” value was 0.878%.
The same measure for `OCCN(CCO)CC(O)COCCC12CC3CC(CC(C3)C1)C2` (stereo not given): 6.07%; for `O=C(Nc1ccc2c(c1)nc1n2CCSC1)c1ccco1`: 1.58%.
Consider `CCn1c(/C=C/c2ccc([N+](=O)[O-])o2)nc2ccccc2c1=O`, for which the “activity change, negative = cytotoxicity” value was -4.54%.
The same measure for `Cc1ccc(/C=C/c2nc3ccccc3c(=O)[nH]2)cc1`: 11.4%.
With `COc1ccccc1-c1ccccc1C1=CC(=O)CC(C)(C)C1=O` the figure was -7.07%; with `COc1ccc(/C=C2\N=C(C)OC2=O)cc1[N+](=O)[O-]`, 17%.
On to `Brc1cccc(-c2cnco2)c1`, for which the “activity change, negative = cytotoxicity” value was 4.42%.
On to `O=c1[nH]c(=O)n([C@H]2C[C@H](O)[C@@H](CO)O2)cc1C(F)(F)F`, for which the “activity change, negative = cytotoxicity” value is -5.32%.
With `O=c1c2c(nc3c(-c4cccc(Br)c4)c[nH]n13)CCCC2` the figure was 5.69%; with `CC(C)C(=O)Nc1ccc(C(=O)N/N=C/c2cc(Br)cc(Br)c2O)cc1`, 4.48%.
With `Clc1ccc(-c2cn3nc4c(nc3n2)CCCC4)cc1` the figure was 10.1%.
The same measure for `COc1ccc(NC(=O)C2CCCN(S(=O)(=O)c3cccc4nonc34)C2)c(OC)c1` (stereo not given): 2%; for `CC(=O)Nc1ccc(C=NNc2nnc(NN=Cc3ccc(NC(C)=O)cc3)c3ccccc23)cc1`: 6.7%; for `COc1ccc(N2C(=O)CC(Sc3nnc(-c4ccccc4)o3)C2=O)cc1` (stereo not given): 4.02%.
Consider `Cc1cccc(NC(=O)Nc2c(C)n(C)n(-c3ccccc3)c2=O)c1C`, for which the “activity change, negative = cytotoxicity” value was 43.7%.
For the molecule `Cc1c(C=O)c2ccccn2c1C(=O)c1ccccc1Cl`, the “activity change, negative = cytotoxicity” value is 5.73%.
On to `Clc1ccc2nc(-c3ccc4c(c3)OCO4)cn2c1`, for which the “activity change, negative = cytotoxicity” value is -2.92%.
As for `COC(=O)c1ccc2nc(-c3ccc4c(c3)OCO4)cn2c1`, the “activity change, negative = cytotoxicity” value is 7.59%.
With `Cc1c(/C(O)=C2/C(=O)C(=O)N(CCN3CCOCC3)C2c2ccccn2)cnn1-c1ccccc1` (stereo not given) the figure was -7.18%; with `CCc1cc(=O)oc2c(CNCc3c(F)cccc3Cl)c(O)ccc12`, 2.48%.
With `COc1ccccc1C(=O)NC(=O)CSc1nnc(N)s1` the figure was -1.07%; with `CS(=O)(=O)c1ccc(Sc2nc3ccccc3s2)c([N+](=O)[O-])c1`, -4.39%.
With `COc1ccc(-c2nc(CS(=O)CC(=O)NCc3ccc(Cl)cc3)c(C)o2)cc1` (stereo not given) the figure was 6.15%.
For the molecule `COc1ccc(S(=O)(=O)NCCc2csc(-c3cccnc3)n2)cc1`, the “activity change, negative = cytotoxicity” value was 1.59%.
Consider `Cc1cccc(Cn2cc(SCC(=O)Nc3nccs3)c3ccccc32)c1`, for which the “activity change, negative = cytotoxicity” value was 8.72%.
As for `O=C1/C(=C/c2cccnc2)SC(=S)N1Cc1ccco1`, the “activity change, negative = cytotoxicity” value is 5.5%.
With `CCOc1ccc(-c2nc(CSCC(=O)NCc3ccco3)c(C)o2)cc1` the figure was 4.12%; with `CCOC(=O)c1ccc(NC(=S)N2CCSC2c2ccc(OC)cc2)cc1` (stereo not given), 8.51%.
With `Cc1ccc(/C=C/C(=O)C2C(=O)c3ccccc3C2=O)cc1` the figure was 3.89%; with `Cc1ccc(C(=O)NCCc2cccs2)cc1`, -6.71%; with `Cc1cc(C)n(C2CCCCC2OC(=O)c2ccccc2F)n1` (stereo not given), 7.27%.
Turning to `CNC(=S)Nc1ccc2nc(C)c(C)nc2c1`, the “activity change, negative = cytotoxicity” value was 1.31%.
Take `Cc1cc(=O)[nH]c(N=N/C(=N/Nc2ccccc2C)c2ccccc2)n1`: the “activity change, negative = cytotoxicity” value is 0.611%.
Take `O=C(Nc1ccc(Br)cc1)C1CC(O)CN1C(=O)OCc1ccccc1` (stereo not given): the “activity change, negative = cytotoxicity” value is 6.89%.
Take `O=C(O)CCc1nc(-c2ccc(Cl)cc2)no1`: the “activity change, negative = cytotoxicity” value was 12.4%.
With `Cn1c(-c2ccccc2)cnc1SCC(=O)N1CCCCC1` the figure was 3.75%; with `O=C(N/N=C/c1cccnc1)c1cc(-c2cccs2)nc2ccccc12`, -0.968%.
As for `NC(=O)c1sc2nc3c(c(-c4cccs4)c2c1N)CCCCC3`, the “activity change, negative = cytotoxicity” value is -1.65%.
With `O=C(CN1C(=O)c2ccccc2C1=O)NNC1=NS(=O)(=O)c2ccccc21` the figure was 6.87%; with `COc1ccc(-n2nc(C(=O)c3cccs3)cc(-c3nc4ccccc4[nH]3)c2=N)cc1`, -3.71%.
With `O=C(Nc1nnc(N2CCCCCC2)s1)c1cc(-c2ccc(Br)cc2)on1` the figure was 4.97%; with `Cc1ccccc1N(C(=O)c1snc(C(N)=O)c1N)C(C(=O)NC1CCCCC1)c1ccc(O)cc1` (stereo not given), 1.86%; with `Cc1cc(NC(=O)c2ccc3c(c2)OCCO3)no1`, 7.18%.
Regarding `CSc1nc2cc3c(cc2n1C(=O)c1ccc(C)cc1)OCCO3`, the “activity change, negative = cytotoxicity” value is 1.34%.
Take `C/C(=N\Nc1ccc(C(F)(F)F)cc1[N+](=O)[O-])C(C)C`: the “activity change, negative = cytotoxicity” value was 0.008%.
On to `Nc1ccccc1SC1CC(=O)N(c2ccccc2Cl)C1=O` (stereo not given), for which the “activity change, negative = cytotoxicity” value was -4.97%.
`Cc1cccc(Nc2nc(Cl)ncc2F)c1C`: the “activity change, negative = cytotoxicity” value is 10.1%.
The same measure for `Cc1ccnc(SCCn2c(N3CCN(c4ccccc4)CC3)nc3c2c(=O)[nH]c(=O)n3C)n1`: 17.5%; for `O=C(NCCCN1CCCCC1)c1ccc2c(c1)NC(=O)c1ccccc1S2`: 7.92%; for `COc1ccc(-c2cc3nc(-c4ccccc4)cc(N4CCCC(O)C4)n3n2)cc1` (stereo not given): 14.7%.
With `O=C(N/C(=C/c1ccc(Br)cc1)C(=O)N1CCOCC1)c1ccc(Br)o1` the figure was 7.11%.
Turning to `COc1cccc(-c2nc(NCc3ccccc3)c3ccccc3n2)c1O`, the “activity change, negative = cytotoxicity” value is 3.06%.
With `O=C(NCCc1ccccc1)c1ccc2nccnc2c1` the figure was 1.28%; with `O=C(Nc1ccc(Cl)c(Cl)c1)Nc1nc(-c2ccccc2)cs1`, 0.564%.
For the molecule `CCc1ccccc1N(CC(=O)NCc1ccco1)C(=O)c1snc(C(N)=O)c1N`, the “activity change, negative = cytotoxicity” value was 9.6%.
